This note sets out measurements from PubChem BioAssay AID651821 (The Scripps Research Institute Molecular Screening Center, 2012).

Structures are written as SMILES. About 4,700 (1.3%) of roughly 370,000 compounds were called active. The sample holds actives, similar compounds and a random draw of the others, so the mix is not that of the screen.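 Rule for the calls: active = inhibition above the plate cutoff, the mean of all test compounds on that plate plus 3 SD (cut at about 35% in these data); inactive = the rest.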

The assay can be described thus: small molecules binding CAG repeat RNA – biochemical, fluorescence, primary screen (AID 651821).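 Note: 0% = DMSO alone and 100% = 100 µM mitoxantrone as full dye displacement; higher means more dye released from RNA so lower well fluorescence.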 The settings on record: r(CAG) RNA repeat, TO-PRO-1 dye displacement fluorescence; at 3 µM; active compounds read high.
The term inhibition denotes the drop in the measured response relative to a control, in per cent. Regarding `O=c1[nH]c(-c2ccccc2)cn1C1CCN(Cc2ccc(-c3nc4ccc(F)cc4nc3-c3ccccc3)cc2)CC1`, the inhibition was 14.3% (inactive).
On to `CCOC(=O)N1C(=O)C[C@](Sc2ccc(C)cc2)(C(=O)OC)[C@H]1c1ccccc1`, for which the inhibition was -2.71% (inactive).
With `COC(=O)C1CN(Cc2cn(Cc3ccc(F)cc3)nn2)CCS(=O)(=O)N1Cc1ccc(Cl)cc1` (centres undefined), the inhibition was -1.1% (inactive).
Consider `CCc1nnc(NC(=O)CCN(c2ccc(C)cc2)S(=O)(=O)c2ccccc2)s1`, for which the inhibition was 1.09% (inactive).
With `CC(=O)C1=C(O)C(=O)N(c2ccc(S(N)(=O)=O)cc2)C1c1ccccc1F` (centres undefined), the inhibition is 2.58% (inactive).
Turning to `C=CCN1C(=O)[C@H](CC(=O)NCCCN2CCCC2=O)[C@@]2(C(=O)OCC)CCCC=C12`, the inhibition is 1.48% (inactive).
For `CCc1ccc(NC(=O)CCNS(=O)(=O)c2cccs2)cc1`, the inhibition was -0.02% (inactive).
As to `COc1cccc(Cn2cc(COC(=O)Nc3ccc(F)cc3)nn2)c1`, the inhibition is 0.76% (inactive).
As to `CC(C)CC(=O)N/C(N)=N/c1nc2ccccc2s1`, the inhibition was 0.1% (inactive).
Consider `CC(C)c1nc(SCC(=O)Nc2cccc(C(=O)O)c2)c2c3c(sc2n1)CCCC3`, for which the inhibition was 69.3% (active).
For `Cc1ccc(NC(=O)CCNC(=O)c2ccc([N+](=O)[O-])cc2)cc1S(=O)(=O)N1CCOCC1`, the inhibition was 1.24% (inactive).
As to `O=S(=O)(c1ccccc1)N1CCC(c2nc3ccccc3o2)CC1`, the inhibition was 0.56% (inactive).
As for `Cc1cc(NS(=O)(=O)c2ccc(NC(=O)CSc3nnc(-c4ccc(C(C)(C)C)cc4)n3Cc3ccco3)cc2)nc(C)n1`, the inhibition is 37% (active).
As for `Cc1c(C(=O)Nc2cccc(Cl)c2)cn2c(nc3ccccc32)c1C#N`, the inhibition was 0.68% (inactive).
Take `CCC(NC(=O)C1C2C=CC3(CN(Cc4ccccc4)C(=O)C13)O2)c1ccccc1` (centres undefined): the inhibition was 0.21% (inactive).
For `CCCCNC(=O)C[C@H]1C[C@@]2(C(=O)OC)C(=C[C@H](COCc3ccccc3)O[C@@H]2C)N(Cc2ccc(Cl)cc2Cl)C1=O`, the inhibition is 8.58% (inactive).
The same measure for `CC1(NC(=O)CCS(=O)(=O)c2ccc(Cl)cc2)CCS(=O)(=O)C1` (centres undefined): 2.03% (inactive).
The same measure for `CCOC(=O)N1CCN(C(=O)C[C@@H]2C(=O)N(CCc3ccc(Cl)cc3)C3=CCCC[C@]32C(=O)OCC)CC1`: 3.44% (inactive).
As for `CC(=O)Nc1nc2ncccn2c1-c1ccc(C(F)(F)F)cc1`, the inhibition was 0.83% (inactive).
The same measure for `CC1(C(=O)NS(=O)(=O)c2ccc(C#N)cc2)CCN1C(=O)c1ccc(C2CCCCC2)cc1` (centres undefined): 46.9% (active); for `O=c1c(-c2ccc3c(c2)OCCO3)c(C(F)(F)F)oc2cc(O)cc(O)c12`: 22.9% (inactive).
For `COC(=O)[C@H](C(C)C)N(CCc1cn(Cc2ccccc2)nn1)S(=O)(=O)c1ccc(F)cc1Br`, the inhibition is 3.36% (inactive).
The same measure for `COC(=O)c1sc(-c2ccc(C(C)(C)C)cc2)cc1NC(=O)/C=C/C(=O)O`: 36.6% (active).
Take `CC(NCC(=O)Nc1cc(Cl)cc(Cl)c1)c1ccccc1` (centres undefined): the inhibition was -5.58% (inactive).
In the case of `COc1cc(/C=C/C(=O)O)cc(S(=O)(=O)Nc2ccccc2C(=O)NCCc2ccccc2)c1OC`, the inhibition was 31.7% (inactive).
Take `Brc1ccc(COCCc2cn(Cc3ccccc3)c3ccccc23)cc1`: the inhibition is 3.73% (inactive).
For `COc1cccc(CNC(=O)[C@H]2CCCN2C(=O)[C@H]2CCCN2C(=O)C2CCCCC2)c1`, the inhibition was 1.57% (inactive).
As to `CCOc1ccc2ccccc2c1/C=N/NC(=O)c1c(C)cc(C)[nH]c1=O`, the inhibition is 0.65% (inactive).
As to `Cn1c(SCc2nc3ccccc3s2)nnc1-c1ccc2c(c1)OCO2`, the inhibition is -0.18% (inactive).
As to `COc1ccc(-c2nc3ccc(Br)cn3c2Cc2ccc(C)cc2)cc1OC`, the inhibition was 40.1% (active).
Consider `CN1C(=O)C2CC(O)C(SC3CC4C(=O)N(C)C(=O)C4CC3O)CC2C1=O` (centres undefined), for which the inhibition is 1.65% (inactive).
The same measure for `O=C(Nc1nc2ccc(Cl)cc2s1)c1cc(-c2ccc(Cl)cc2)nc2ccccc12`: 7.74% (inactive); for `COc1ccc(CNS(=O)(=O)c2cc(-c3cc(C)no3)ccc2C(C)C)cc1`: 1.21% (inactive); for `O=C(CSc1nnc(-c2ccccn2)n1-c1ccccc1)Nc1ccc2c(c1)OCO2`: 1.36% (inactive).
Regarding `Cc1cc(Br)cn2c(Cc3ccccc3C(F)(F)F)c(-c3ccc(Cl)cc3)nc12`, the inhibition is 11.8% (inactive).
In the case of `CC(C)c1ccc(Nc2nnc(SCC(=O)c3nnc(-c4ccccc4)o3)s2)cc1`, the inhibition was 50.7% (active).
For the compound `Cc1ccc2cc(/C=N/Nc3ccc(C(=O)O)cc3)c(Cl)nc2c1`, the inhibition is 41.6% (active).
`COc1ccc(S(=O)(=O)Nc2ccc3c(c2)C(=O)N([C@H](C)CO)C[C@H](C)[C@@H](CN(C)C)OCCCC[C@H](C)O3)cc1`: the inhibition was 8.48% (inactive).
`CCN(CC(=O)Nc1ccccc1C(F)(F)F)C(=O)C1CCN(C(=O)Nc2ccccc2)CC1`: the inhibition is -1.69% (inactive).
The same measure for `Cc1cc(Br)cn2c(Cc3cccc(F)c3)c(-c3cccc(Br)c3)nc12`: 48.4% (active); for `Cc1csc(CN(C)C(=O)CC2C(=O)NCCN2CC(C)(C)C)n1` (centres undefined): -3.94% (inactive); for `Cc1ccccc1C(=O)N[C@H](C(=O)N1CCC[C@H]1C(=O)NCc1ccccc1)C(C)C`: 0.37% (inactive).
The same measure for `COc1ccc(OC)c(-n2cc3c(=O)n(C)c(=O)n(C)c3c2)c1`: 2.65% (inactive).
Regarding `Cc1ccc(Nc2nc(-c3ccc(O)cc3O)cs2)nc1`, the inhibition was 36.2% (active).
For `Cc1ccccc1S(=O)(=O)N1[C@@H](c2cccc(Cl)c2)C(C(=O)O)=CC[C@H]1c1ccc(Cl)cc1`, the inhibition is 81.4% (active).
In the case of `CCOC(=O)[C@]12CCCC=C1N(Cc1ccc(OC)cc1)C(=O)[C@@H]2CC(=O)NCc1cccs1`, the inhibition is 1.72% (inactive).
For `CCCN1C(=O)c2[nH]nc(-c3ccccc3)c2C1c1ccccc1` (centres undefined), the inhibition was 0.38% (inactive).
Consider `COC(=O)[C@]12C[C@H](CC(=O)N3CCN(C(=O)C4CC4)CC3)C(=O)N(Cc3ccc4c(c3)OCO4)C1=C[C@H](C(C)(C)C)O[C@@H]2C`, for which the inhibition is 1.7% (inactive).
Consider `COc1ccccc1/C=C/C=N/n1c(-c2ccc(Cl)cc2Cl)n[nH]c1=S`, for which the inhibition was 36.1% (active).
For `O=C(c1cccnc1)N(c1cc2sc(=O)oc2c2ccccc12)S(=O)(=O)c1ccccc1`, the inhibition is 80.7% (active).
As to `CCOC(=O)N1CCN(C(=O)C[C@H]2C[C@@]3(C(=O)OC)C(=C[C@H](C(C)(C)C)O[C@@H]3C)N(Cc3ccc(Cl)cc3Cl)C2=O)CC1`, the inhibition was 7.87% (inactive).
With `Cc1[nH]c2ccccc2c1CC(=O)Nc1ccc(Nc2cccnc2)c(-c2cccc(Cl)c2)c1`, the inhibition was 14.1% (inactive).
As to `CCN(CC)C(=O)CSC(Nc1cccc(F)c1)=C(C#N)C#N`, the inhibition is 56.7% (active).
Take `Cc1ccc(CNC(=O)Nc2nnc([C@H]3C[C@H](O)[C@@H](CO)O3)s2)cc1`: the inhibition was 6.41% (inactive).
